# Sampled rows, rich in hits. Any-hit rate of the full collection: about 18%.
# RORg inh: blocks mouse ROR gamma transcriptional activity | P51450 | Drosophila S2 Gal4-RORgamma UAS-luciferase reporter, 20 h | Potency, µM (titrated, usually from 53.6 µM), inactives show at the highest dose activity change, negative = inhibition, hits mostly inhibitors | hit rate 5.4% among 310,000; further: potency means the concentration at half of the fitted maximal effect; nearly all actives have a fitted effect of over 60% in size
# Target sequence (P51450 whole entry, looked up, the tested form may be a part): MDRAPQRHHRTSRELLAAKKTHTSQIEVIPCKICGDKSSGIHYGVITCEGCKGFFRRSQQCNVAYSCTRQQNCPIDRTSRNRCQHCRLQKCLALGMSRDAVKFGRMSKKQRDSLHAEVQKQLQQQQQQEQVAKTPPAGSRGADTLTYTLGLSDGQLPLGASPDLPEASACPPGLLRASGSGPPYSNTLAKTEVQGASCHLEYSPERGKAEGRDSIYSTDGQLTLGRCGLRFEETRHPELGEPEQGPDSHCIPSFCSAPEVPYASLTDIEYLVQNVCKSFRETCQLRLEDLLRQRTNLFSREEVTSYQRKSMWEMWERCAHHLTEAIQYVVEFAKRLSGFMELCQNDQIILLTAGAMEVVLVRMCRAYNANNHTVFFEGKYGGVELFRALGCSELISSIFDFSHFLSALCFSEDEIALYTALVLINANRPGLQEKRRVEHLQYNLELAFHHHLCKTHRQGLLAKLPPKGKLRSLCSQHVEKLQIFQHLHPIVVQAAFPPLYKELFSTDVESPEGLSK
#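 In this cell-based reporter format, copper sulfate (700 uM final) drives Gal4–ROR gamma fusion expression from a metallothionein promoter in Drosophila Schneider cells; compounds preincubated 1 hr, reporter read after 20 hr at ambient temperature.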
# TDP1 cell noCPT: qHTS for Inhibitors of human tyrosyl-DNA phosphodiesterase 1 (TDP1): qHTS in cells in absence of CPT. DT40 Tdp1-/- hTDP1 cells, no CPT, ATP luminescence, 48 h. Potency, µM (highest dose often 46.2 µM), inactives show top-dose activity change, negative = growth inhibition, most hits filed as inhibitors. hit rate 15% among 420,000. AID 686978, 2013; further: potency means the concentration at half of the fitted maximal effect; nearly all actives have a fitted effect of over 55% in size
#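 Luminescent ATP content (CellTiter-Glo) served as the growth readout. Knockout chicken DT40 cells expressing human TDP1 were exposed to compounds without camptothecin for a minimum 48 hr at 37 °C.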
# Gal4-VP16 FLuc: counter-screen for ROR gamma inhibitors: Gal4-VP16 reporter; hit rate 3.5% among 310,000; Potency, µM (top dose mostly 53.6 µM), without a hit: at the top dose activity, negative = inhibition, actives largely listed as inhibitors; Drosophila S2 Gal4-VP16 UAS-luciferase, luminescence, 20 h;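 further: Gal4-VP16 expression switched on by copper sulfate through the metallothionein promoter; potency means the concentration at half of the fitted maximal effect; nearly all actives have a fitted effect of over 50% in size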
# TDP1 cell CPT: DT40-hTDP1 cell growth loss with CPT; Potency, µM (titrated, usually from 46.2 µM), without a hit: at the top dose activity change, negative = growth inhibition, actives largely listed as inhibitors; hit rate 12% among 420,000; AID 686979; chicken DT40 Tdp1-/-;hTDP1 cells + 20 nM CPT, ATP luminescence, 48 h; further: potency means the concentration at half of the fitted maximal effect; nearly all actives have a fitted effect of over 55% in size
#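 Cell growth measured by CellTiter-Glo luminescence after a minimum 48 h, 37 C compound exposure with 20 nM CPT in Tdp1-knockout DT40 cells stably expressing hTDP1, seeded 400/well; qHTS titration format.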
# LDHA block: LDHA (human) enzyme inhibition; purified LDHA, NADH/diaphorase-resazurin fluorescence; stronger effect = lower value; activity change, % (values are at about 110 or 230 µM); hit rate 0.15% among 480,000; in the data active means activity change below about -30%; inconclusive means mostly about -25% to -30%;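 further: plate controls were DMSO wells for no effect and wells without enzyme for full effect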
#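 Human LDH5 at 2 nM final in Tris HCl pH 7.4 with 0.06 mM NADH and 0.2 mM pyruvate, reacted 5 minutes at room temperature. Remaining NADH coupled via diaphorase/resazurin; resorufin fluorescence read at 0 and 20 minutes, normalized to enzyme-free and DMSO wells.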
# IL1B secr inh: blocks inflammasome-driven IL-1 beta release; hit rate 4.7% among 360,000; AID 743279; THP-1 LPS/ATP IL-1B secretion, AlphaLISA, 16 h; stronger effect = lower value; activity change, % at 57.5 µM; in the data active means activity change below about -50%; inconclusive means mostly about -30% to -49%
#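 THP-1 cells pretreated 1 hr with compounds (up to 57.5 uM final), then stimulated with LPS (250 ng/mL final) plus ATP (1.25 mM final); secreted IL-1B measured by AlphaLISA after 16 hr, decreased signal indicating inhibition.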
# * hit, by the source's call; ? = inconclusive; nt = no result shown; [ ] = dose if it differs, or a comment. Unless noted, the call rests on the fitted dose curve; in most records, active means well fitted curve in the direction sought with a large enough effect; inconclusive means small, poorly fitted or top-dose-only effect, or another doubt; inactive means no such curve, though single readings can be large; an effect the other way counts as inactive or inconclusive. Unless noted, on the % scale 0 is the no-effect control and ±100 the full control effect.
SMILES,RORg inh,TDP1 cell noCPT,Gal4-VP16 FLuc,TDP1 cell CPT,LDHA block,IL1B secr inh
COc1ccc(N2CC(c3nc(-c4cc(OC)c(OC)c(OC)c4)no3)CC2=O)cc1Cl (configuration not stated),nt,16µM*,nt,?,4,nt
Cc1cc(C)c2c(n1)SCC(=O)N2CCCC(=O)NCc1ccccc1Br,nt,nt,nt,nt,0,nt
O=S(=O)(Cc1ccccc1F)CC(O)c1ccccc1 (configuration not stated),nt,nt,nt,nt,-4,nt
COc1ccc(Cn2c(-c3ccc(C)cc3)c[n+]3ccccc23)cc1,11%,0.92µM*,18µM*,1µM*,-10,0
CCOC(=O)CN1C(=O)S/C(=C/c2ccc(N3CCCCC3)o2)C1=O,-6%,-12%,-8%,-22%,1,-1
O=C(Nc1ccc(F)cc1Cl)c1nc2ccccc2nc1N1CCCC1,nt,nt,nt,nt,-2,nt
CN1CC[C@@H]2C(=O)N3CCc4ccc(-c5ccc6c(c5)OCO6)cc4[C@@H]3C[C@@H]21,nt,?,nt,18µM*,8,-16
CCOc1ccc(NC(=O)CC2C(=O)N(c3ccc(F)cc3)C(=O)N2CCc2sccc2C)cc1 (configuration not stated),nt,23µM*,nt,-111%,-3,nt
CN(c1ccc(C(=O)N2CCCCC2)cc1)S(=O)(=O)c1ccccc1,?,8.2µM*,?,13µM*,-2,-13
CN(CCCCOc1ccc2ccccc2c1)CCCCOc1ccc2ccccc2c1,nt,nt,nt,nt,3,nt
COc1ccc(N(C)S(=O)(=O)c2cccc(C(=O)OCC(=O)N3CC(C)CC(C)C3)c2)cc1 (configuration not stated),nt,21µM*,nt,?,-8,-27
COc1cccc(-c2cc3nc(C)c(C)c(N4CCN(C(=O)c5ccoc5)CC4)n3n2)c1,nt,8.2µM*,nt,13µM*,0,1
Brc1cccc[n+]1CCCCCC[n+]1ccccc1Br,nt,18µM*,nt,?,-60*,nt
Cc1cc(C(=O)N2CCCC(N3CCN(c4cccc(C(F)(F)F)c4)CC3)C2)no1 (configuration not stated),24%,16µM*,0%,?,-2,-8
COc1ccccc1N1CCN(C(=O)C(Sc2ccccc2)c2ccccc2)CC1 (configuration not stated),20%,?,17%,18µM*,0,?
CC1=C(C(=O)OC(C)C)C(c2ccc(O)cc2)NC(=O)N1 (configuration not stated),3%,-4%,9%,-1%,1,0
NC(=O)c1cc2cc(Br)ccc2oc1=NCc1ccccc1,-19%,-29%,11%,-25%,-2,-65*
CCOc1ccc(NCc2nc3ccccc3n2CCOc2ccccc2)cc1,?,?,?,?,2,-96*
Cc1cc(C(=O)COC(=O)c2ccc(O)cc2O)c(C)n1C(C)C,nt,13µM*,nt,18µM*,1,7
O=C(Nc1ccc(O)c(-c2nc3ccccc3s2)c1)c1cc(=O)c2ccccc2o1,0%,8.2µM*,1%,9.2µM*,-2,8
CC(C)NC(=S)N/N=C/c1ccc2c(c1)OCCO2,2.2µM*,-13%,?,-15%,0,-10
O=C(CN1CCCC1)Nc1cc(C(F)(F)F)cc(C(F)(F)F)c1,7%,-1%,1%,-2%,6,-69*
O=C(COC(=O)c1cc2c(s1)CCC2)Nc1ccc(F)cc1,20%,15µM*,0%,?,5,0
CCOC(=O)N1CCN(c2cc3[nH]c(=S)[nH]c3cc2F)CC1,-11%,2%,0%,?,-2,13
CSC(=S)N/N=C1/CCc2ccccc21,nt,nt,nt,nt,-1,nt
SMILES,RORg inh,TDP1 cell noCPT,Gal4-VP16 FLuc,TDP1 cell CPT,LDHA block,IL1B secr inh
Cc1cccc(-c2cc3nc(C)cc(N4CC(C)CC(C)C4)n3n2)c1 (configuration not stated),-11%,16µM*,-9%,16µM*,-4,39
COc1ccc(Cl)cc1C1CC(=O)Nc2cc3c(cc21)OCCO3 (configuration not stated),nt,0.37µM*,nt,0.65µM*,0,nt
Nc1nonc1-n1nnc(C(=O)N/N=C/c2ccc(OCc3ccc(F)cc3)cc2)c1COc1ccccc1,7.1µM*,?,?,?,-6,-6
COc1ccc(-c2ccc(/C=N/NC(=O)Cc3nnc(N)s3)o2)cc1Cl,9%,18µM*,-2%,?,1,-16
COc1cccc(NC(=O)COc2coc(CN3CCSCC3)cc2=O)c1,nt,nt,nt,nt,3,nt
Cc1ccc(NC(=O)CCCN2C(=O)COc3ccc(C)cc32)c(Cl)c1,nt,7.3µM*,nt,?,8,nt
CCCCCn1nc(C(=O)OCC(=O)N2c3ccccc3NC(=O)C2(C)C)c2ccccc2c1=O,nt,nt,nt,nt,6,nt
CN(Cc1nc2ccccc2n1C(F)F)S(=O)(=O)c1ccccc1,nt,nt,nt,nt,10,nt
CCNC(=S)N/N=C(\C)c1ccc(Cl)s1,0.71µM*,4.1µM*,1.4µM*,4.1µM*,-4,0
N#Cc1ccccc1OCC(=O)N1CCC(c2nc3ccccc3o2)CC1,nt,nt,nt,nt,14,nt
CCCNC(=O)c1ccc(N2CCC3(CC2)CC(c2cccc(Br)c2)=NO3)c(NC(=O)c2c(Cl)cccc2Cl)c1,nt,-16%,nt,-10%,-1,-7
O=C(Cc1ccc(Br)cc1)Nc1ccc(S(=O)(=O)N2CCCC2)cc1,?,nt,-15%,nt,nt,nt
COc1cccc(-c2nn(-c3ccccc3)cc2CN(C)Cc2ccon2)c1,-21%,11µM*,-13%,-30%,0,-15
c1ccc(C(c2nnnn2C2CCCC2)N2CCCCCC2)nc1 (configuration not stated),-12%,?,-1%,-20%,-2,4
CCCNc1nc(-c2ccc(Br)cc2)cs1,nt,nt,nt,nt,12,nt
Cc1ccccc1CC1S/C(=N/N=C/c2ccco2)NC1=O (configuration not stated),0.45µM*,nt,2µM*,nt,nt,nt
CN(C)S(=O)(=O)c1ccc(NC(=O)CCc2ncc(-c3ccc(F)cc3F)o2)cc1,nt,nt,nt,nt,7,nt
C[N+]1(CC2COC3(CCCCC3)O2)CCCC1 (configuration not stated),-4%,1%,-14%,-2%,-15,10
O=C(O)c1nn(Cc2ccccc2)c(=O)c2ccccc12,nt,nt,nt,nt,-32*,nt
Cc1ccnc(NC(=O)c2cc3ccccc3o2)c1,nt,-6%,nt,-14%,-5,?
COc1ccc(-n2c(=O)c3ccc(C(=O)NCc4ccc(C)cc4)cc3n(CC(=O)Nc3ccc(F)cc3)c2=O)cc1,nt,4%,nt,-6%,-5,nt
Cc1ccc(C)c(Nc2nc(N)c3ccccc3n2)c1,-7%,18µM*,?,?,-4,nt
CCCN(CC(F)(F)F)C(=O)CCCc1c[nH]c2ccccc12,nt,nt,nt,nt,-3,nt
Cc1ccc(C(=O)N2CCN(c3ccc([N+](=O)[O-])cc3-n3cccc3)CC2)cc1,32%,18µM*,-12%,?,2,?
CCOc1ccccc1NC(=O)CNC(=O)c1nn(-c2ccc(OC)c(OC)c2)c(=O)c2ccccc12,19%,9.2µM*,-19%,?,-6,-8

# Screening data deposited in PubChem BioAssay by National Center for Advancing Translational Sciences (NCATS).
